Screening data deposited in PubChem BioAssay by several laboratories.
FAK inh: inhibitors of human focal adhesion kinase | inhibition, %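 (tested at 7 µM)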 | biochemical FAK kinase activity assay | actives 0.84% (n = 97,000) | AID 727 | Q05397; in the data active = inhibition above about 19%;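 also: 0% = DMSO and 100% = reference compound high control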
ROCK2 inh: blocks human Rho kinase 2 activity; AID 604; purified ROCK2, Kinase-Glo ATP depletion luminescence; inhibition, % at 6 µM; O75116; actives 0.35% (n = 60,000);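 active = inhibition above the screen-wide mean inhibition plus 3 SD, cut at about 18% in these data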;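 also: plate controls were DMSO wells for no effect and Y-27632 control wells after no-enzyme background subtraction for full effect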
PKA inh: inhibitors of human protein kinase A | inhibition, % at 6 µM | actives 0.1% (n = 65,000) | PKA Kemptide phosphorylation, Kinase-Glo ATP luminescence;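 active = inhibition above the screen-wide mean inhibition plus 3 SD, cut at about 21% in these data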
PLK1 kinase inh: PLK1 (human) kinase inhibition | inhibition, % at 10 µM | actives 0.53% (n = 97,000) | AID 619 | recombinant PLK1 kinase, TR-FRET peptide phosphorylation;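 active = inhibition of 50% or more in the single-concentration screen; inactive = inhibition below 50%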;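 also: 0% = DMSO max control and 100% = H-89 dihydrochloride min control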
PLK1 PBD inh: Plk1 (human) PBD binding inhibition; P53350; Plk1 PBD phosphopeptide binding, fluorescence polarization; inhibition, %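 (tested at about 20 µM)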; actives 0.13% (n = 97,000); AID 693; in the data active = inhibition above about 34%, passing the limit was not always enough
JNK3 inh: JNK3 (human) kinase inhibition | P53779 | purified JNK3 kinase activity, HTS | inhibition, % at 8 µM | actives 0.61% (n = 60,000) | AID 746; in the data active = inhibition above about 17%;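 also: 0% = DMSO and 100% = reference inhibitor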
Target sequence (P53779 whole entry, looked up): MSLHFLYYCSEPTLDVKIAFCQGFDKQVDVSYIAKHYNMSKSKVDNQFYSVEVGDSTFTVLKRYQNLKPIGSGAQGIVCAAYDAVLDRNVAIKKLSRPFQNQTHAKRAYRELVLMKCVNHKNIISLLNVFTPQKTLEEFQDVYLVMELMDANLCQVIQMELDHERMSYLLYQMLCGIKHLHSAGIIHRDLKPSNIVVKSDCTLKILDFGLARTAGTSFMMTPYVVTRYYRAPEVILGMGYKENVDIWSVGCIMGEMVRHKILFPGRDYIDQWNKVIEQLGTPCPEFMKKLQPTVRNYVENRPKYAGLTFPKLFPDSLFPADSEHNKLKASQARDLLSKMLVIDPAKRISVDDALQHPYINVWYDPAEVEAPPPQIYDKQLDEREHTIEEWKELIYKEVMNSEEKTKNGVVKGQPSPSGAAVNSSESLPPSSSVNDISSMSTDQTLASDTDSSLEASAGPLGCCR
Active calls of the source: *; nt = no result given. An excerpt weighted towards active compounds, which were near 1.5% of everything screened.

SMILES	FAK inh	ROCK2 inh	PKA inh	PLK1 kinase inh	PLK1 PBD inh	JNK3 inh
Cc1ccc(S(=O)(=O)NCCSc2nnnn2-c2ccc(C(N)=O)cc2)cc1	nt	13	54*	nt	nt	1
CCOc1ccc(N(CC(=O)NCc2ccc(F)cc2)S(=O)(=O)c2c(C)noc2C)cc1	-2	2	5	67*	-7	-7
COc1ccc(C(C(=O)NC2CCCC2)N(Cc2ccc(C)cc2)C(=O)c2ccn[nH]2)cc1OC (stereo not given)	-10	nt	nt	-10	-14	nt
Cc1ccc(NC(=O)CCn2cnc3ccccc3c2=O)cc1Cl	nt	-2	-1	nt	nt	11
CC(=O)c1ccc(OCC(O)COc2ccc(C(C)=O)cc2)cc1	-3	19*	17	-9	44	3
CCOC(=O)C1CCN(CC(O)COc2ccc(C(C)=O)cc2)CC1 (stereo not given)	2	4	4	65*	1	9
CC(=O)N1CCN(CCN=CC2=C(O)CC(c3cccs3)CC2=O)CC1 (stereo not given)	-1	3	10	-33	-14	1
CC(C)(C)OC(=O)N1CCCC(C(=O)CC#N)C1 (stereo not given)	-2	2	3	-4	7	-1
CCSc1nnc2c(n1)OC(c1ccc(C(=O)O)cc1)N(C(C)=O)c1ccccc1-2 (stereo not given)	1	4	10	65*	29	-2
O=C(CNC(=O)c1ccc([N+](=O)[O-])cc1)c1ccccc1	8	nt	nt	-2	-18	nt
Cc1oc(-c2ccc(Cl)cc2)nc1CN1CCCC(C(=O)N2CCN(C(=O)c3ccco3)CC2)C1 (stereo not given)	2	1	-1	62*	-5	1
O=C(Oc1ccc2ccccc2c1Br)N1CCCCCC1	5	nt	nt	-16	4	nt
O=c1c2ccccc2nc2n1CCCCN2	1	6	12	-8	-9	21*
O=C1C(=C(O)c2ccccc2)C(=O)c2ccccc21	-4	-1	-2	5	-24	-9
COc1ccc(N2CCN(c3ncnc4nc[nH]c34)CC2)cc1	nt	24*	16	nt	nt	-3
CS(=O)(=O)N1CCN(c2ccccc2NC(=O)CSc2ccc(Cl)cc2)CC1	1	-2	1	-1	-9	21*
COc1ccc(-c2nc3cc(NC(=O)Cc4ccc(OC)c(OC)c4)ccc3o2)cc1	10	6	9	1	-56	5
O=C(Nc1ccncc1)C1CCCN(S(=O)(=O)c2cccc3cccnc23)C1 (stereo not given)	0	75*	11	3	10	-14
COc1ccc(NC(=O)CSc2ccc3c4c(cccc24)C(=O)c2ccccc2-3)cc1	4	nt	nt	-16	-21	nt
Cc1cc(OC(=O)c2ccco2)c2c(C)cc(=O)oc2c1	5	nt	nt	4	-18	nt
COc1cccc(-n2c(SCC(N)=O)nnc2-c2c[nH]c3ccccc23)c1	-2	2	-1	68*	25	-2
Cc1ccc(S(=O)(=O)n2cnc3cc([N+](=O)[O-])ccc32)cc1C	3	nt	nt	11	30	nt
C1=C(c2ccccc2)CCN(c2ncnc3nc[nH]c23)C1	nt	24*	18	nt	nt	8
O=C1C(c2ccncc2)=C(O)c2ccccc21	15	-9	-12	12	14	56*
N#Cc1cc(C#N)c(N2CCN(c3ccccn3)CC2)nc1N	-2	nt	nt	-5	-55	nt
SMILES	FAK inh	ROCK2 inh	PKA inh	PLK1 kinase inh	PLK1 PBD inh	JNK3 inh
O=C(NCCc1cccs1)C1CC(c2c(Cl)cccc2Cl)=NO1 (stereo not given)	3	nt	nt	-10	2	nt
CCOC(=O)c1c(C)[nH]sc1=S	-16	-4	-5	-10	13	19*
CCN(CC)S(=O)(=O)c1cccc(C(=O)N[C@H](C(=O)NCc2ccc(Cl)cc2)C(C)C)c1	-1	nt	nt	-9	-7	nt
COc1ccc(CC(=O)Nc2nc(C)cs2)cc1OC	4	2	1	-6	4	32*
Cc1nnc2sc(-c3ccc(NC(=O)c4ccc(-c5ccc(Br)cc5)o4)cc3)nn12	21*	-1	2	-13	-10	-2
CCn1c(SCC(=O)NC(C)(C)C)nnc1-c1ccccn1	1	nt	nt	-4	35	nt
Cc1cccc(-c2nc(CS(=O)CC(=O)N3CCN(C)CC3)c(C)o2)c1 (stereo not given)	-8	0	-3	57*	-4	0
CC(C)(C)NC(=O)C1CCCN(S(=O)(=O)c2cccc3cccnc23)C1 (stereo not given)	2	6	8	62*	-38	2
CCSCCOC(=O)C1=C(C)NC(=O)NC1c1ccccc1 (stereo not given)	5	4	2	61*	14	1
Cc1cnc(NC(=O)COc2ccccc2)s1	-3	7	9	4	0	-1
O=C1C(C=NCc2ccncc2)=C(O)c2ccccc21	-1	nt	nt	-12	21	nt
O=C(COc1ccccc1F)Nc1nnc(-c2ccncc2)s1	0	nt	nt	54*	22	nt
O=C1c2oc3ccccc3c(=O)c2C(c2ccc(Cl)cc2)N1c1ncccn1 (stereo not given)	nt	4	6	nt	nt	-2
CCOc1ccc(-n2c(SCC(=O)NCc3ccco3)nnc2-c2c[nH]c3ccccc23)cc1	-1	nt	nt	-16	-7	nt
O=c1cc(-c2ccccc2)[nH]c2nc3ccccc3n12	9	-19	-4	-9	-7	19*
CC(=O)c1c(C)[nH]c(C(=O)OCn2nnc3ccccc3c2=O)c1C	0	5	5	-8	-15	18*
CNC(=O)CN1C(=O)c2cccc3cccc1c23	1	nt	nt	-4	2	nt
COc1ccc2nc(NC(=S)N(C)C)sc2c1	-1	nt	nt	-13	19	nt
Cc1cc(-c2ccccc2C(=O)O)on1	-1	2	-9	-7	17	-2
COc1ccc(NC(=O)Nc2ccc(Cc3ccncc3)cc2)cc1OC	14	nt	nt	-10	0	nt
COC1CCCCC1NS(=O)(=O)c1ccc(Cl)cc1 (stereo not given)	-2	-2	5	68*	-5	2
COc1ccc(OC)c(-n2c(SC)nnc2-c2c[nH]c3ccccc23)c1	-4	2	1	68*	24	-3
O=c1nc(-c2ccccc2)c2ccccc2[nH]1	-1	4	16	60*	7	-1
O=C(O)c1ccccc1C1=Nc2ccc(O)cc2Oc2cc(O)ccc21	-3	2	5	4	50*	1
N#Cc1nc(-c2ccco2)oc1N1CCC(Cc2ccccc2)CC1	0	nt	nt	-2	-9	nt
COCCN1Cc2cccc(C(=O)Nc3ccc(S(=O)(=O)N4CCCCC4)cc3)c2C1=O	nt	1	2	nt	nt	5
Cc1cc(C)nc(-n2nc(C)cc2NC(=O)c2cccc(S(=O)(=O)N3CCCCC3)c2)n1	-1	nt	nt	-6	12	nt
O=C(NC(=S)N(CCCCO)C1CCCCC1)c1sc2ccccc2c1Cl	-6	nt	nt	-10	-4	nt
Cc1ccc(OCCN2CCN(c3ncnc4sc(C)c(C)c34)CC2)cc1	1	nt	nt	2	-4	nt
O=C(Cn1c(NCCO)nc2ccccc21)NCCc1ccc(F)cc1	4	nt	nt	-1	10	nt
